# Values joined by “and” are separate entries in the source; they are usually repeats but may differ in a detail not shown here. Equal entries are not always repeated. The whole screen tested about 5,500 compounds, of which about 2,000 (36%) were called active. About 18% were inconclusive and are not listed. The list shows a part of the results. Values without a mark were called inactive. Cut-off read from the data, not from the text of the source: active = normalized growth mostly below about 0.91 (no sharp cut-off); inconclusive = no clear call, values can overlap the other calls; inactive = mostly above about 0.92.
# Assay: chemical genetic growth profiling, strain panel (AID 1159580);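 note: tested at 20 µM; growth read once vehicle control cultures reached saturation at 30 °C; 1 = growth at the plate median or of vehicle wells; lower values mean less growth of the strain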
# Details: S. cerevisiae deletion strains, growth OD
smiles,measurement,setting,value
CC(COc1ccccc1)N(CCCl)Cc1ccccc1 (stereo not given),normalized growth,"locus YAL013W, strain DEP1, hits give low values",1.01
same,normalized growth,"locus YAL021C, strain ccr4, hits give low values",0.96
same,normalized growth,"locus YAL026C, strain drs2, hits give low values",0.936
same,normalized growth,"locus YAL030W, strain snc1, hits give low values",0.974
same,normalized growth,"locus YAL040C, strain CLN3, hits give low values",1.09
same,normalized growth,"locus YBL061C, strain skt5, hits give low values",0.978
same,normalized growth,"locus YBR009C, strain hhf1, hits give low values",0.99
same,normalized growth,"locus YBR021W, strain FUR4, hits give low values",1.02
same,normalized growth,"locus YBR023C, strain chs3, hits give low values",0.97
same,normalized growth,"locus YBR171W, strain sec66, hits give low values",0.984
same,normalized growth,"locus YBR229C, strain ROT2, hits give low values",1
same,normalized growth,"locus YBR231C, strain swc5, hits give low values",1.01
same,normalized growth,"locus YBR279W, strain paf1, hits give low values",0.961
same,normalized growth,"locus YCL011C, strain gbp2, hits give low values",0.895 (active)
same,normalized growth,"locus YCL016C, strain dcc1, hits give low values",0.947
same,normalized growth,"locus YCL029C, strain bik1, hits give low values",1.03
same,normalized growth,"locus YCL061C, strain MRC1 (second series), hits give low values",0.956
same,normalized growth,"locus YCL061C, strain MRC1, hits give low values",0.964
same,normalized growth,"locus YCL069W, strain vba3, hits give low values",0.995
same,normalized growth,"locus YCR088W, strain abp1, hits give low values",0.986
same,normalized growth,"locus YDL005C, strain med2, hits give low values",0.972
same,normalized growth,"locus YDL035C, strain GPR1, hits give low values",0.997
same,normalized growth,"locus YDL040C, strain nat1, hits give low values",0.983
same,normalized growth,"locus YDL074C, strain BRE1, hits give low values",1.02
same,normalized growth,"locus YDL101C, strain DUN1, hits give low values",1.01
same,normalized growth,"locus YDL134C, strain PPH21, hits give low values",1.01
same,normalized growth,"locus YDL185W, strain tfp1, hits give low values",1.01
same,normalized growth,"locus YDL192W, strain arf1, hits give low values",1.01
same,normalized growth,"locus YDR001C, strain nth1, hits give low values",0.985
same,normalized growth,"locus YDR069C, strain doa4, hits give low values",0.965
same,normalized growth,"locus YDR101C, strain arx1, hits give low values",1.01
same,normalized growth,"locus YDR137W, strain rgp1, hits give low values",0.853
same,normalized growth,"locus YDR150W, strain NUM1, hits give low values",1.01 and 0.963
same,normalized growth,"locus YDR159W, strain sac3, hits give low values",0.978
same,normalized growth,"locus YDR162C, strain NBP2, hits give low values",0.998
same,normalized growth,"locus YDR195W, strain ref2",1.03
same,normalized growth,"locus YDR297W, strain sur2, hits give low values",0.995
same,normalized growth,"locus YDR318W, strain mcm21, hits give low values",1.01
same,normalized growth,"locus YDR334W, strain swr1, hits give low values",0.969
same,normalized growth,"locus YDR335W, strain msn5, hits give low values",0.974
same,normalized growth,"locus YDR363W, strain ESC2, hits give low values",0.905
same,normalized growth,"locus YDR388W, hits give low values",1.02
same,normalized growth,"locus YDR392W, strain spt3, hits give low values",0.742
same,normalized growth,"locus YDR502C, strain sam2, hits give low values",0.999
same,normalized growth,"locus YEL003W, strain gim4, hits give low values",0.991
same,normalized growth,"locus YEL037C, strain rad23, hits give low values",0.978
same,normalized growth,"locus YEL061C, strain CIN8 (second series), hits give low values",0.971
same,normalized growth,"locus YEL061C, strain CIN8, hits give low values",1.01
same,normalized growth,"locus YER002W, strain NOP16, hits give low values",1.02
same,normalized growth,"locus YER015W, strain faa2, hits give low values",0.993
same,normalized growth,"locus YER016W, strain bim1, hits give low values",0.983
same,normalized growth,"locus YER110C, hits give low values",1.01
same,normalized growth,"locus YER111C, strain swi4, hits give low values",0.995
same,normalized growth,"locus YER155C, strain BEM2 (second series), hits give low values",0.994
same,normalized growth,"locus YER155C, strain BEM2, hits give low values",1.01
same,normalized growth,"locus YER167W, strain BCK2, hits give low values",0.991
same,normalized growth,"locus YFR010W, strain ubp6, hits give low values",0.986
same,normalized growth,"locus YGL078C, strain dbp3, hits give low values",1.01
same,normalized growth,"locus YGL086W, strain mad1, hits give low values",0.986
same,normalized growth,"locus YGL167C, strain pmr1, hits give low values",1
same,normalized growth,"locus YGL173C, strain kem1, hits give low values",1.01
same,normalized growth,"locus YGL227W, strain vid30, hits give low values",0.973
same,normalized growth,"locus YGL240W, strain doc1, hits give low values",1
same,normalized growth,"locus YGL248W, strain PDE1, hits give low values",1.01
same,normalized growth,"locus YGL253W, strain hxk2, hits give low values",0.921
same,normalized growth,"locus YGR078C, strain PAC10, hits give low values",1.01
same,normalized growth,"locus YGR135W, strain pre9, hits give low values",1.01
same,normalized growth,"locus YGR229C, strain SMI1, hits give low values",0.999
same,normalized growth,"locus YGR252W, strain gcn5, hits give low values",0.957
same,normalized growth,"locus YHR013C, strain ard1, hits give low values",0.924
same,normalized growth,"locus YHR027C, strain rpn1, hits give low values",0.991
same,normalized growth,"locus YHR030C, strain SLT2, hits give low values",1.01 and 0.986
same,normalized growth,"locus YHR079C, strain IRE1 (second series), hits give low values",1.02
same,normalized growth,"locus YHR079C, strain IRE1, hits give low values",0.964
same,normalized growth,"locus YHR094C, strain hxt1, hits give low values",1.02
same,normalized growth,"locus YHR129C, strain ARP1, hits give low values",1.01
same,normalized growth,"locus YHR142W, strain chs7, hits give low values",0.938
same,normalized growth,"locus YHR200W, strain rpn10, hits give low values",1.01
same,normalized growth,"locus YIL066C, strain RNR3, hits give low values",1.01
same,normalized growth,"locus YIL073C, strain SPO22, hits give low values",1.05
same,normalized growth,"locus YIL125W, strain kgd1, hits give low values",1.01
same,normalized growth,"locus YIR030C, strain dcg1, hits give low values",1.02
same,normalized growth,"locus YJL092W, strain hpr5, hits give low values",0.963
same,normalized growth,"locus YJL095W, strain BCK1 (second series), hits give low values",0.958
same,normalized growth,"locus YJL095W, strain BCK1, hits give low values",1 and 0.997
same,normalized growth,"locus YJL115W, strain asf1, hits give low values",0.947
same,normalized growth,"locus YJL129C, strain trk1, hits give low values",0.956
same,normalized growth,"locus YJL134W, strain LCB3, hits give low values",1
same,normalized growth,"locus YJL154C, strain vps35, hits give low values",0.982
same,normalized growth,"locus YJL164C, strain tpk1, hits give low values",0.961
same,normalized growth,"locus YJL166W, strain qcr8, hits give low values",0.974
same,normalized growth,"locus YJL168C, strain set2, hits give low values",1.01
same,normalized growth,"locus YJL187C, strain SWE1 (second series), hits give low values",1.03
same,normalized growth,"locus YJR043C, strain POL32, hits give low values",1.02
same,normalized growth,"locus YJR066W, strain TOR1, hits give low values",0.925

# Source: PubChem BioAssay AID1159580 (chemical genetic matrix, 2015)
